# “And” between values parts separate entries of the source, which are not always exact repeats. Equal values may be shown once. Records with an inconclusive call do not appear. The source made the active and inactive calls. Calls follow the shape of the dose curve; as a rule, active = well fitted inhibition curve with a large enough effect; inconclusive = small, poorly fitted or top-dose-only effect; inactive = flat fitted curve, though single readings scatter.
# Molecular target: Dual specificity tyrosine-phosphorylation-regulated kinase 1A (Homo sapiens) (UniProt Q13627)
# Experiment: Assay for Inhibitors of Dual-Specificity Tyrosine-(Y)-Phosphorylation Regulated Kinase 1A (Kinase-Glo assay): round 2 SAR
# Conditions: recombinant DYRK1A, Kinase-Glo ATP depletion luminescence; series mostly up to 76.9 µM
# Excerpt: NIH Molecular Libraries Probe Production Centers Network [MLPCN] NIH Chemical Genomics Center [NCGC] MLPCN Grant: 1R03MH084827-01 PI Name: Tom Misteli NCGC Assay Overview: The CMGC group of protein kinases which includes CDK-like kinases (Clk) and Dyks are essential kinases found in all eukaryotes. Clks have been implicated to play a role in the regulation of alternative splicing; while Dyrks, in particular over expression of Dyrk1A, has been linked to diseases as Down syndrome (DS; OMIM 190685) and Alzheimer disease (AD; OMIM 104300). Among the members of the CMGC group, the Clks and the Dyrks are very closely related therefore to determine validity and selectivity of an active compound observed in the CLK4 qHTS screen (AID:1770), a bioluminescent counter-screen against Dyrk1A was developed. In addition, potent and selective compounds against Dyrk1A were identified to further assess the role of this enzyme in DS and AD. Dyrk1A (Invitrogen, cat # PV3785) was assayed using ATP and DYRKtide (AnaSpec, cat# 62698) as substrates. Promega Kinase-Glo (cat# V6712) technology was used to detect the residual ATP following kinetic reaction. The Kinase-Glo Plus contains Ultra-Glo [5] luciferase and D-luciferin which generates a bioluminescence signal from the remaining ATP. No enzyme and harmine (Sigma, cat # 286044-1G), a compound shown to inhibit Dyrks were used as a positive control; while DMSO treatment was used as a negative control.
# NCGC Assay Protocol Summary: Two uL/well of substrate solution (8uM Dyrktide, 2uM ATP, 25mM Tris-HCl pH 7.5, 10mM MgCl2 , 0.5mM EGTA, 5mM cystein, 0.01% Triton X-100 final concentration) was dispensed into 1536-well assay plates (Greiner, solid white, medium-binding plates) with Aurora Discovery BioRAPTR Flying Reagent Dispenser (FRD, Beckton-Dickenson). Compound solution (23 nL) was transferred to the assay plate using Kalypsys pin tool equipped with a 1536-pin tool. One uL/well enzyme solution (5nM Dyrk1A, 25mM Tris-HCl pH7.5, 10mM MgCl2, 0.5mM EGTA, 5mM cystein, 0.01% Triton X-100 final concentration) was then added using FRD yielding a total kinase reaction volume of 3uL/well. After 2 hours of room temperature incubation, 3uL Kinase-Glo detection reagent was added for a final assay volume of 6uL/well. The plates were spun for 30 seconds (1000 rpm) and incubated at ambient temperature for 2 minutes followed by a luminescence read using Perkin Elmer ViewLux plate reader at 3 seconds exposure time and 2x binning.
row,Compound,Potency
1,Cc1ccc(CN(C)c2ncnc3ccc(-c4ccc(C(=O)O)o4)cc23)o1,16.4 µM (active)
2,Cc1csc(CNc2ncnc3ccc(-c4ccoc4)cc23)c1,3.68 µM (active)
3,CCNC(=O)c1ccc(-c2ccc3ncnc(NCc4ccc(C)o4)c3c2)o1,9.23 µM (active)
4,Cc1cccc(CNc2ncnc3ccc(-c4ccoc4)cc23)c1,3.68 µM (active)
5,Cn1ccc2cc(-c3ccc4ncnc(NCc5ccc6c(c5)OCO6)c4c3)ccc21,inactive
6,Cc1csc(CNc2ncnc3ccc(-c4ccc5c(c4)OCO5)cc23)n1,0.207 µM (active)
7,Cn1ccc2cc(-c3ccc4ncnc(NCc5cccc(F)c5)c4c3)ccc21,inactive
8,c1cncc(CNc2ncnc3ccc(-c4ccoc4)cc23)c1,9.23 µM (active)
9,Fc1cccc(CNc2ncnc3ccc(-c4ccoc4)cc23)c1,0.823 µM (active)
10,CN(CC1CCCO1)c1ncnc2ccc(-c3ccc4c(c3)OCO4)cc12 (stereo not given),0.26 µM (active)
11,c1nc(NCc2ccc3c(c2)OCO3)c2cc(-c3ccc4c(c3)OCCO4)ccc2n1,4.12 µM (active)
12,CCNC(=O)c1ccc(-c2ccc3ncnc(NCc4nccs4)c3c2)o1,10.4 µM (active)
13,O=C(O)c1ccc(-c2ccc3ncnc(NCc4nccs4)c3c2)o1,18.4 µM (active)
14,c1coc(CNc2ncnc3ccc(-c4ccc5c(c4)OCO5)cc23)c1,0.207 µM (active)
15,COc1cccc(-c2ccc3ncnc(NCc4ccc5c(c4)OCO5)c3c2)c1,9.23 µM (active)
16,Clc1ccccc1-c1ccc2ncnc(NCc3cccnc3)c2c1,26 µM (active)
17,Cc1csc(CNc2ncnc3ccc(-c4ccc5c(c4)OCO5)cc23)c1,0.463 µM (active)
18,CS(=O)(=O)CCNCc1ccc(-c2ccc3ncnc(Nc4ccc(OCc5cccc(F)c5)c(Cl)c4)c3c2)o1,inactive
19,Cc1nc(CCNc2ncnc3ccc(-c4ccc5c(c4)OCO5)cc23)cs1,0.26 µM (active)
20,Cc1ccc(CN(C)c2ncnc3ccc(-c4ccc(CO)o4)cc23)o1,0.823 µM (active)

row,Compound,Potency
1,Cc1nc(CCN(C)c2ncnc3ccc(-c4ccc5c(c4)OCO5)cc23)cs1,0.654 µM (active)
2,COc1cccc(-c2ccc3ncnc(NCc4cc(C)cs4)c3c2)c1,5.82 µM (active)
3,Cc1ccc(CNc2ncnc3cc(-c4ccc5c(c4)OCO5)ccc23)o1,23.2 µM (active)
4,CC(O)c1ccc(-c2ccc3ncnc(N4CCOCC4)c3c2)o1 (stereo not given),23.2 µM (active)
5,CN(Cc1ccco1)c1ncnc2ccc(-c3ccoc3)cc12,0.207 µM (active)
6,c1csc(CNc2ncnc3ccc(-c4ccc5c(c4)OCO5)cc23)n1,0.184 µM (active)
7,CC(=O)c1ccc(-c2ccc3ncnc(NCc4ccc(C)o4)c3c2)o1,5.82 µM (active)
8,Cc1cccc(CNc2ncnc3ccc(-c4ccc5c(c4)OCO5)cc23)c1,1.04 µM (active)
9,Cc1ccc(CNc2ncnc3ccc(-c4ccc([C@@H](C)O)o4)cc23)o1,26 µM (active) and 16.4 µM (active) and 23.2 µM (active)
10,CC(Nc1ncnc2ccc(-c3ccc4c(c3)OCO4)cc12)c1ccco1 (stereo not given),0.582 µM (active)
11,COc1cccc(Nc2ncc3nc(-c4cn(C)c5ccccc45)c(=O)n(CCC#N)c3n2)c1,inactive
12,Cc1cccc(CNc2ncnc3ccc(-c4cccnc4)cc23)c1,29.2 µM (active)
13,c1nc(N2CCNCC2)c2cc(-c3ccc4c(c3)OCO4)ccc2n1,5.19 µM (active)
14,COc1cccc(Nc2ncc3ncc(=O)n(C)c3n2)c1,11.6 µM (active)
15,CCCNc1ncnc2ccc(-c3ccc4c(c3)OCO4)cc12,0.184 µM (active)
16,OCc1ccc(-c2ccc3ncnc(N4CCOCC4)c3c2)o1,16.4 µM (active)
17,CN(CC1CCCCO1)c1ncnc2ccc(-c3ccc4c(c3)OCO4)cc12 (stereo not given),0.292 µM (active)
18,CC(O)c1ccc(-c2ccc3ncnc(NCCc4cnc[nH]4)c3c2)o1 (stereo not given),23.2 µM (active)
19,Cc1cccc(-c2ccc3ncnc(NCc4cccc(F)c4)c3c2)c1,13 µM (active)
20,CN(CC1CCCCC1)c1ncnc2ccc(-c3ccc4c(c3)OCO4)cc12,0.26 µM (active)
